MITF primary: MITF inhibitors, primary screen, biochemical, AlphaScreen, human; AlphaScreen MITF homodimerization, bead proximity signal; inhibition, % at 2.6 µM; hit rate 0.91% among 650,000; in the data active = inhibition above about 50%;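 also: 0% = vehicle wells with protein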
Target sequence (O75030 whole entry, looked up): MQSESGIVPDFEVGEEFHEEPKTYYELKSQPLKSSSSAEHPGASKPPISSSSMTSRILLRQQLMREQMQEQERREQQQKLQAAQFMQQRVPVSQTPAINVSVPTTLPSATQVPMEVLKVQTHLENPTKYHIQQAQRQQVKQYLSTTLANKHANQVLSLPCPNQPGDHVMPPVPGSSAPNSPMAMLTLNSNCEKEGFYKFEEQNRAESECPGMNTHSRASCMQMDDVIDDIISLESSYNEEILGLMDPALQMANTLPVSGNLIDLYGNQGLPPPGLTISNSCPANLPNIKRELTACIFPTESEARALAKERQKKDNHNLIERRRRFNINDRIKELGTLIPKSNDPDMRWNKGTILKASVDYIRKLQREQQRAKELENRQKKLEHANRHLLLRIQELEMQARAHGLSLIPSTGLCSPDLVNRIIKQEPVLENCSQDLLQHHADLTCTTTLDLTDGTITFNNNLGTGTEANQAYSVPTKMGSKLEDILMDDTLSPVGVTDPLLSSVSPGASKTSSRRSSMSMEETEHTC
TEAD-YAP block: TEAD-YAP interaction inhibition, primary screen, TEAD-YAP interaction inhibitor project, luminescence, HEK-TIYL cells; TEAD-Gal4/YAP UAS-luciferase luminescence; hit rate 1.4% among 640,000; inhibition, % at 9.12 µM; in the data active = inhibition above about 32%;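 also: 0% = median of test compound wells and 100% = reference inhibitor wells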
GPR151 ag: activators of human GPR151, primary screen, cell-based, PathHunter beta-arrestin, luminescence | G-protein coupled receptor 151 (Homo sapiens), Q8TDV0 | PathHunter beta-arrestin GPR151 cells | activation, % at 11.2 µM | hit rate 1% among 650,000; in the data active = activation above about 4.9%;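 also: 0% = median of compound wells and 100% = cells with positive control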
FBW7 activator: FBW7 E3 ligase activators, primary screen, biochemical, AlphaScreen, human; F-box/WD repeat-containing protein 7 (Homo sapiens), Q969H0; AlphaScreen FBW7–phospho-cyclin E peptide binding, activator screen; normalized activity (activation), % at 26.1 µM; hit rate 0.13% among 650,000; in the data active = normalized activity above about 1.9%;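 also: purified mutant Fbw7 with reduced substrate affinity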
An asterisk follows results filed as active. Sampled rows, rich in hits. Any-hit rate of the full collection: about 3.5%.

SMILES	MITF primary	TEAD-YAP block	GPR151 ag	FBW7 activator
O=C(/C=C/c1ccc(Cl)cc1Cl)Nc1ccccc1F	4	47*	-1	0
COc1ccc(NC(=O)c2ccc(S(=O)(=O)N3CCc4ccccc4C3)cc2)c2ccccc12	17	-2	1	0
COc1cc(C(=O)N2c3ccccc3NC3=C(C(=O)CC(c4ccc(C(C)(C)C)cc4)C3)C2c2ccc(F)cc2)cc(OC)c1OC (centres undefined)	-12	4	1	0
CC(C(=O)Nc1ccc(Cl)cn1)N1Cc2ccccc2C1=O (centres undefined)	-11	85*	-1	0
COc1cccc(Nc2nnc(Cc3ccccc3Cl)c(=O)[nH]2)c1	-4	46*	-1	0
COc1cc(Nc2nc3c(Nc4ccccc4)ncnc3n2C(C)C)cc(OC)c1OC	4	38*	-3	0
COc1cc(Cl)cc(/C=N/NC(=O)c2ccccc2O)c1O	45	75*	0	-3
O=C(NCCO)c1ccnc(N2CCN(c3ccccn3)CC2)c1	9	-8	1	0
O=C(NCc1ccc(Cl)cc1)c1cccn2c(=O)c3ccccc3nc12	9	-2	1	0
COc1cc(/C=N/NC(=O)c2n[nH]c3c2CCC3)ccc1O	10	47*	2	0
COCCn1c(=O)c2sc3ccccc3c2n(CC(=O)Nc2cc(C)[nH]n2)c1=O	-11	2	1	0
O=[N+]([O-])c1ccc(Br)c2ccncc12	19	62*	4	0
Cc1ccc([N+](=O)[O-])cc1NC(=O)c1ccncc1	-4	-6	0	0
CCn1c(C)nc2c(C)[n+](CC(=O)c3ccc(Br)cc3)ccc21	-6	38*	-1	0
Cc1cc(C(=O)N/N=C/c2ccccc2OC(F)F)c2ccccc2n1	8	34*	0	1
Cc1ccc(-n2ncnc2-c2ccc(Cl)cc2)cc1Cl	-2	1	2	0
CCCOC(=O)CSC1=C(C#N)C(c2ccc(O)cc2)CC(=O)N1 (centres undefined)	5	-1	0	0
CC(C)C[C@@H](NC(=O)[C@H](Cc1ccccc1)NC(=O)c1cnccn1)B(O)O	-8	62*	2	0
Cc1ccc(-n2nc3ccc(N)cc3n2)c(C)c1	9	40*	0	0
Clc1nc(N2CCOCC2)nc(N(c2ccccc2)c2ccccc2)n1	17	6	-2	0
Cc1ccc(C2=N/C(=C\c3ccccc3OCc3ccccc3)C(=O)O2)cc1	-3	41*	1	0
C[n+]1cccc(CN2C(=O)C3C4C=CC(C4)C3C2=O)c1 (centres undefined)	-2	-1	3	0
Cc1nc2sccn2c1-c1csc(Nc2ccc(Br)cc2)n1	-6	49*	0	0
COc1ccc(Oc2nc3c(C)cccn3c(=O)c2/C=C(\C#N)C(=O)N2CCOCC2)cc1	9	15	0	0
CN(CCc1ccccn1)Cc1ccc2c(c1)CN(Cc1cccc3nccnc13)CCO2	1	12	0	0
SMILES	MITF primary	TEAD-YAP block	GPR151 ag	FBW7 activator
CCC(C)C(=O)Nc1nc2c(s1)C(=O)CC(C(=O)N(C)C(C)C)C2 (centres undefined)	8	-29	-1	0
O=C1NC(=S)S/C1=C\c1ccc(-c2cccc(C(=O)O)c2)o1	70*	5	0	-1
c1cc(CCNc2nccn3c(-c4ccsc4)cnc23)ccn1	-9	39*	-1	0
O=C(O)CCNc1cc(N2CCCCC2)c2noc3c2c1C(=O)c1ccccc1-3	89*	14	3	0
Cc1cc(=O)nc2c3ccccc3n(CC(=O)NCCCN(Cc3ccccc3)C(C)C)n12	2	4	0	0
CC(=O)C1=C(C)NC(SCC(=O)c2ccccc2)=C(C#N)C1c1ccco1 (centres undefined)	14	-19	-1	1
Cn1c(=O)n(C)c2cc(NS(=O)(=O)c3ccc(C(C)(C)C)cc3)ccc21	17	25	1	0
COc1ccc(/C=C/C(=O)Nc2scc(-c3ccc(Br)cc3)c2C(=O)O)cc1	-4	62*	-1	0
CCC(C)C(=O)Nc1nc2c(s1)C(=O)CC(C(=O)NCc1ccc(Cl)cc1)C2 (centres undefined)	-3	-61	-2	0
Cc1nc2c(cc1C(=O)N/N=C/C=C/c1ccccc1)c(=O)n(C)c(=O)n2C	16	-3	1	0
CN(C)c1ccc(Nc2c([N+](=O)[O-])c(=O)oc3ccccc23)cc1	4	53*	1	0
Cc1ccc(-n2nc3c(c2NC(=O)COc2ccc(Cl)cc2)CS(=O)C3)cc1 (centres undefined)	-1	10	0	0
Cc1cc(-n2cccn2)ccc1CN1CCN(C2CCCCC2)C(CCO)C1 (centres undefined)	1	6	2	0
CCN1C(=O)C2C(c3ccc(O)c(OC)c3)NC(C)(C(=O)OC)C2C1=O (centres undefined)	2	45*	3	0
Cc1ccc2nc(NC(=O)c3ccc([N+](=O)[O-])cc3)sc2c1	17	-12	0	0
COc1ccccc1-c1ccc(N2CCN(C(=O)COc3ccccc3)CC2)nn1	-11	5	-1	7.6*
O=C(NCc1ccccc1)c1cnc(N2CCCC2CO)s1 (centres undefined)	-1	12	-1	0
CNC(=O)c1ccccc1Nc1cc(Nc2ccc(N3CCOCC3)cc2OC)ncc1C	13	44*	-1	0
COc1ccc(-c2nc(NCCc3ccc(O)cc3)c3ncn(-c4ccccc4)c3n2)cn1	-4	47*	4	0
O=C1CCCc2c1cc(C(=O)NCCO)c(=O)n2-c1ccccc1	-8	2	0	0
Cc1ncn(-c2ccc(Nc3ncc4cccc(-c5ccncc5)c4n3)cc2)n1	4	45*	2	1
COc1ccc(-c2nc3ncnc(NCc4cccc(C(F)(F)F)c4)c3[nH]2)cn1	13	54*	0	0
Brc1ccc(/C=N/n2cnnc2)cc1	18	11	0	0
COCCCNC(=S)N1CCC(NC(=O)C23CC4CC(CC(C4)C2)C3)CC1	15	1	0	1
O=c1c(Cl)c(NCCO)cnn1C12CC3CC(CC(C3)C1)C2	7	11	0	0
SMILES	MITF primary	TEAD-YAP block	GPR151 ag	FBW7 activator
CCOC(=O)CSC1=C(C#N)C(c2ccco2)C(C(=O)Nc2ccccc2F)=C(C)N1 (centres undefined)	12	45*	1	0
COc1ccc(-c2nc(NCCc3ccc(O)cc3)c3ncn(-c4ccccc4)c3n2)cc1	17	24	2	0
CC(C)n1cnc2c(NCc3nc4ccccc4[nH]3)nc(Nc3ccc(C(F)(F)F)cc3)nc21	-16	56*	0	0
Cc1ccc2nc(SCC(=O)Nc3ccccc3[N+](=O)[O-])[nH]c2c1	0	4	1	0
Cc1cccc(Cn2cc(SCC(=O)NCc3ccco3)c3ccccc32)c1	-4	36*	3	0
CC(C)CCN(C(=O)CCl)c1c(N)n(Cc2ccccc2)c(=O)[nH]c1=O	13	68*	-2	0
COc1ccccc1N1CCN(C(=O)c2nc(SC)ncc2Cl)CC1	-18	49*	4	0

High-throughput results (PubChem BioAssay)
